# The entries come from a sample that favours hits as a whole.
# CHX counter: Cycloheximide Counterscreen for Small Molecule Inhibitors of Shiga Toxin. cell reporter, cycloheximide protein synthesis inhibition counterscreen. max response, %. 300,000 tested, 12% active. AID 2314, 2010; in the data active means max response mostly above about 13%, no sharp cut-off; inactive means mostly below about 14%; further: read at 38.3 µM for the half of the compounds with a filed dose
# Shiga toxin inh: A qHTS for Small Molecule Inhibitors of Shiga Toxin; inhibition, % at 38.7 µM; 290,000 tested, 9.2% active; Vero cells, Shiga toxin protein synthesis inhibition reporter; in the data active means inhibition mostly above about 28%, no sharp cut-off; inactive means mostly below about 43%
# Tb PYK inh: qHTS of Trypanosoma Brucei Inhibitors; TbPYK enzyme, Kinase-Glo Plus ATP luminescence, 45 min; Potency, µM (series often up to 76.8 µM), hits mostly inhibitors; 410,000 tested, 0.12% active; active means well fitted curve in the direction sought with a large enough effect; an effect the other way counts as inactive or inconclusive; further: nearly all actives have a fitted effect of over 50% in size
#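 Screened from lowest to highest concentration, compounds were pinned into TbPYK/substrate mixtures, and ADP (130 uM final) was added. Plates sat at room temperature for 45 min prior to Kinase-Glo Plus detection by luminescence.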
# SARS PLP yeast: qHTS of Yeast-based Assay for SARS-CoV PLP; S. cerevisiae expressing SARS-CoV PLpro, growth rescue; Potency, µM (titrated, usually from 32.9 µM), hits mostly activators; 330,000 tested, 0.19% active; further: nearly all actives have a fitted effect of over 55% in size
# LmPK inh: qHTS Assay for Inhibitors of Leishmania Mexicana Pyruvate Kinase (LmPK). purified LmPK, Kinase-Glo ATP luminescence, 1 h. Potency, µM (titrated, usually from 57.5 µM), actives largely listed as inhibitors. 290,000 tested, 0.37% active; active means well fitted curve in the direction sought with a large enough effect; an effect the other way counts as inactive or inconclusive
# Target sequence (Q27686 whole entry, looked up): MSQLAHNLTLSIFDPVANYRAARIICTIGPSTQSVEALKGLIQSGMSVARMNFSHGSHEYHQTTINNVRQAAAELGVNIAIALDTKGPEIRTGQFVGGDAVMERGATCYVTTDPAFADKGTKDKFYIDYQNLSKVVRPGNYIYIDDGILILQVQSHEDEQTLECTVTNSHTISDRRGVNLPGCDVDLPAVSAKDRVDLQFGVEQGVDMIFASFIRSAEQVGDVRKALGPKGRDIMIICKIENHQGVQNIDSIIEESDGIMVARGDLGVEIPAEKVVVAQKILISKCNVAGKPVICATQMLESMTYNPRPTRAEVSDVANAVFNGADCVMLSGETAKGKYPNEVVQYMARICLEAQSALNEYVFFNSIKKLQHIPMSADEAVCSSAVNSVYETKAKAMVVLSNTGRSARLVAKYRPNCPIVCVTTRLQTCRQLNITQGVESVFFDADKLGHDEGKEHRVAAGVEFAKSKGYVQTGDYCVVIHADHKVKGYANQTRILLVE
#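 Purified LmPK (0.1 nM) converted ADP (0.1 mM) to ATP with PEP (0.5 mM) in imidazole buffer pH 7.2 with KCl and MgCl2, 1 h at room temperature. ATP was read by Kinase-Glo luminescence; data normalized to uninhibited and no-enzyme controls.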
# NS1 inh: qHTS Assay for Inhibitors of Influenza NS1 Protein Function; Potency, µM (top dose mostly 46.1 µM); 270,000 tested, 0.4% active; AID 2326, 2010; further: actives are rising curves; nearly all actives have a fitted effect of over 50% in size
#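 A cell-based growth assay was used: compounds that relieve NS1-induced slow growth of budding yeast raise OD600. Assay medium was yeast nitrogen base with ammonium sulphate and -URA supplement, pH 6.0, with 2% galactose.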
# A number is an active result; 0 = inactive; ? = inconclusive; - = not tested or not shown; + = active, no number. Unless noted, the call rests on the fitted dose curve.
SMILES,CHX counter,Shiga toxin inh,Tb PYK inh,SARS PLP yeast,LmPK inh,NS1 inh
O=C(Nc1ccc(N2CCOCC2)cc1)C1CCCCN1S(=O)(=O)c1ccccc1 (configuration not stated),0,0,0,0,0,?
Cc1occc1C(=O)NCCCCc1ccccc1,23.4,54.8,0,0,0,0
O=C(N/N=C/c1ccc2c(c1)OCO2)c1ccc2c(c1)OCCO2,54.9,64.0,0,0,0,0
CCOc1ccccc1N1CSC2=C(C#N)C(c3c(OC)ccc4ccccc34)CC(=O)N2C1 (configuration not stated),0,0,3.5µM,0,0,?
CSC(=S)N/N=C/c1ccc(N(C)C)cc1,43,68,0,0,0,-
CN(C)S(=O)(=O)c1cccc(NC(=O)c2cc3ccccc3o2)c1,57,0,-,0,0,0
COc1ccc2cc(C(=O)N3CCN(C)CC3)[nH]c2c1,32.6,86.1,0,0,0,0
Cc1ccccc1/C=C\c1nc2ccccc2c(=O)n1Cc1ccccc1,0,0,0,0,0,0
O=C(N/N=C/c1ccccc1OCc1ccccc1)c1cccs1,42.1,+,0,0,0,0
CN1CSC2=C(C#N)C(c3cccc(OCc4ccccc4)c3)CC(=O)N2C1 (configuration not stated),0,0,?,0,0,0
COC(=O)c1ccc(N2CCN(CC(=O)c3ccc(C)cc3)CC2)c([N+](=O)[O-])c1,-,-,0,-,-,-
CC(C)(C)S(=O)N1Cc2ccc(CO)cc2[C@@H]1CCO (some centres not stated),-,-,0,-,-,-
N#CC(Cc1cccs1)c1nc2ccccc2[nH]1 (configuration not stated),-,-,0,-,-,-
Fc1cccc(Nc2ncnc3sccc23)c1,9.8,0,0,0,0,0
CC(SCc1ccccc1)C(=O)Nc1ccc2c(c1)OCO2 (configuration not stated),37.1,0,0,0,0,0
COC(=O)c1ccccc1NC(=O)Cn1nc(C(F)(F)F)c2c1CCCC2,-,-,0,-,-,-
COc1ccc([C@H]2C[C@H](O)[C@@H](n3cc(-c4ccc(F)cc4)nn3)CN2CC2CCCCC2)cc1,-,-,0,-,-,-
c1cc(CN2CCCNCCNCCCNCC2)ccc1CN1CCCNCCNCCCNCC1,0,0,-,-,-,-
CC1(C)C2CC=C(/C=N/NC(=S)NCCc3ccccc3)C1C2 (configuration not stated),17,0,0,0,0,0
CCN1CCN(Cc2coc3ccc(C)cc3c2=O)CC1,27,38,0,0,0,0
O=C(C[C@@H]1C/C=C\C[C@@H](Cc2ccc(F)cc2)C(=O)OCCNC1=O)NCCO,-,-,0,0,-,-
NC(=O)NNC(=S)Nc1cccc2ccccc12,0,0,0,0,0,0
Cc1ccccc1N=C1NC(=O)/C(=C/c2cccn2C)S1,13,0,0,0,0,0
FC(F)(F)c1cc(Cl)c2nc(-c3ccccc3)cn2c1,41.4,87.6,0,0,0,0
O=C(NNC(=S)Nc1ccccc1)c1cccnc1,20.2,28.3,0,0,0,0
O=C1CN(C(=O)/C=C/c2ccccc2F)c2ccccc2N1,27,75,0,0,0,0
CC(C)CC1c2[nH]c3ccccc3c2CCN1C(=O)c1cnccn1 (configuration not stated),51.3,75.7,0,0,0,0

# High-throughput results as filed in PubChem.
